# Assay results published in PubChem BioAssay (Tox21).
# Where “and” joins values, the source holds several entries; their conditions need not be identical. Equal entries are not always repeated. Records with an inconclusive call do not appear. Where a call stands in place of a potency, no number is given. More than one record can exist for a structure, and the calls need not agree. Calls of active or inactive are those of the source. Unless noted, the call rests on the fitted dose curve; in most records, active means well fitted curve in the direction sought with a large enough effect in the repeat runs; inconclusive means weak or mixed curves; inactive means no such curve, though single readings can be large; an effect the other way counts as inactive or inconclusive.
# Tests used:
# [1] = qHTS assay to identify small molecule agonists of the hypoxia (HIF-1) signaling pathway - cell viability counter screen (AID 1224844; calls by dose curve; further: nearly all actives have a fitted effect of over 50% in size; further: potency means the concentration at half of the fitted maximal effect)
# In short: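 HRE-bla ME-180; 0.5% dFBS; cpd 17 h, 37C, 5% CO2; CellTiter-Glo lum., 30 min RT, post-FRET read, same wells.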
# [2] = qHTS assay to identify small molecule agonists of H2AX (AID 1224845; active means well fitted activation curve with a large enough effect in the signal ratio in the repeat runs, not every such curve was filed as active; the % refers to the signal ratio; further: potency means the concentration at half of the fitted maximal effect)
# In short: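 Wild-type CHO-K1 cells, plated overnight, exposed 3hr at 37C to 15 concentrations (0.76% DMSO final). Lysed, then HTRF anti-pH2AX (S139) cryptate and anti-H2AX-d2 antibodies, 24 hr room temperature; 665/620 nm emission read.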
# [3] = qHTS assay to identify small molecule agonists of H2AX - cell viability counter screen (AID 1224847; calls by dose curve; further: nearly all actives have a fitted effect of over 30% in size; further: potency means the concentration at half of the fitted maximal effect)
# In short: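 CHO-K1 cells plated overnight at 37C, then exposed 3 h at 37C to compounds at 15 concentrations (0.76% DMSO final). Viability by CellTiter-Glo luminescence after 30 min at room temperature.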
# [4] = qHTS assay to identify small molecule antagonists of the estrogen related receptor (ERR) signaling pathway from Tox21 library (AID 1224848); further: nearly all actives have a fitted effect of over 50% in size; further: potency means the concentration at half of the fitted maximal effect
# In short: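 Quantitative high-throughput format: ERR reporter cells (2,000/well) pre-incubated 6 h, treated 18 h at 37 C with compounds in DMSO alongside positive and negative controls, then read by ONE-Glo luminescence.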
# [5] = qHTS assay to identify small molecule agonists of the estrogen related receptor (ERR) signaling pathway from Tox21 library (AID 1224849; calls by dose curve; further: nearly all actives have a fitted effect of over 15% in size); settings: ERR reporter cell line, ONE-Glo luciferase, 18 h
# In short: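 Tox21 compounds tested for ERR agonism in an NTP reporter cell line: 18 h treatment at 37 C, then ONE-Glo luminescence.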
# [6] = qHTS RealTime-Glo MT Cell Viability Assay in HepG2 cells - 24 hour (AID 1224867); further: nearly all actives have a fitted effect of over 50% in size; further: potency means the concentration at half of the fitted maximal effect
# In short: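 Luminescence read-out: viable HepG2 cells reduce a prosubstrate to a NanoLuc substrate, giving a signal proportional to live cell number. Reads taken at 0, 8, 16, 24, 32 and 40 h of compound exposure at 37 C.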
# [7] = qHTS RealTime-Glo MT Cell Viability Assay in HEK293 cells - 32 hour (AID 1224868); further: nearly all actives have a fitted effect of over 50% in size; further: potency means the concentration at half of the fitted maximal effect
# In short: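 Nonlytic real-time viability readout: viable cells convert prosubstrate to NanoLuc substrate, giving luminescence proportional to live cell number. HEK293, 600 cells/well, compound added after 5 h, continuous culture at 37 C.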
# [8] = A CellTox Green Cytotoxicity Assay to monitor cytotoxicity in HEK293 cells - 0 hour (AID 1224869); further: nearly all actives have a fitted effect of over 50% in size; further: potency means the concentration at half of the fitted maximal effect
# In short: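 Tox21 screen in HEK293: membrane-impermeant cyanine dye fluoresces on binding dead-cell DNA; compound pinned 5 h post-seeding, plates held at 37 C, signal read repeatedly through 40 h.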
# [9] = qHTS assay to identify small molecule agonists of the hypoxia (HIF-1) signaling pathway (AID 1224846; active means well fitted activation curve with a large enough effect in the signal ratio in the repeat runs, not every such curve was filed as active; the % refers to the signal ratio)
# In short: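 Reporter induction in HRE-bla ME-180 cells is taken as agonism: cells sit 5 hrs after plating, receive compounds or DMSO only, incubate 17 hrs at 37C under 5% CO2, and are loaded with CCF4-AM for beta-lactamase FRET measurement.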
# [10] = qHTS RealTime-Glo MT Cell Viability Assay in HepG2 cells - 40 hour (AID 1224870); further: nearly all actives have a fitted effect of over 50% in size; further: potency means the concentration at half of the fitted maximal effect
# In short: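 HepG2 cells (600/well) mixed with RealTime-Glo MT reagent, settled 5 h at 37 C/5% CO2 before compound addition. Nonlytic NanoLuc luminescence from viable-cell prosubstrate reduction read repeatedly during 40 h treatment at 37 C.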
SMILES,Potency [1],Potency [2],Potency [3],Potency [4],"activity change, positive = activation ([5]; at 42.5 µM (top of the series))","activity change, positive = activation ([5]; at 92.4 µM (top of the series))",Potency [6],Potency [7],Potency [8],outcome [9],Potency [10]
CCOP(=S)(OCC)Oc1ccc2c(C)c(Cl)c(=O)oc2c1,inactive,inactive,inactive,inactive,25.6% (active),-10.9% (inactive) and -28.3% (inactive),inactive,12.4 µM (active) and 43.6 µM (active) and inactive,inactive,,
CCCCCCCCCCn1cc[n+](C)c1,inactive,inactive,,,,,inactive,,inactive,inactive,
Cc1cc(Cl)ccc1OCC(=O)O,inactive,inactive,inactive,,,,inactive,inactive,inactive,,inactive
O=C(O)CCl,inactive,inactive,inactive,inactive,,5.04% (inactive) and -0.191% (inactive) and -5.49% (inactive),inactive,inactive,inactive,,inactive
CCCCn1cc[n+](C)c1C,inactive,inactive,inactive,,,,inactive,,inactive,,
CC(=O)O,inactive,inactive,inactive,,,,inactive,,inactive,,inactive
CCCCCCn1cc[n+](C)c1,inactive,inactive,inactive,,,,inactive,,inactive,,
CCCCCCCCCCCC(=O)O,inactive,inactive,inactive,,,,inactive,,inactive,,inactive
CCCCn1cc[n+](C)c1,inactive,inactive,inactive,,,,inactive,,inactive,,inactive and 35.2 µM (active)
CC[N+]1(C)CCCC1,inactive,inactive,inactive,,,,inactive,,inactive,,
O=C(O)COc1ccc(Cl)cc1Cl,inactive,inactive,inactive,,,,inactive,,inactive,,
C[N+](C)(C)Cc1ccccc1,inactive,inactive,inactive,,,,inactive,,inactive,,inactive
CCCCCCCCCCCCn1cc[n+](C)c1,,inactive,,,,,,,inactive,inactive,
CCCCCCCCCCCCOS(=O)(=O)O,48.3 µM (active) and inactive,inactive,inactive,,,,inactive,,inactive,,
Nc1ccc(-c2ccc(N)c(Cl)c2)cc1Cl,inactive,,101 µM (active),,,,inactive and 49 µM (active),,inactive and 38.9 µM (active),inactive,inactive and 54.9 µM (active)
C=CCOC(Cn1ccnc1)c1ccc(Cl)cc1Cl (centres undefined),39 µM (active) and inactive,,113 µM (active) and inactive,,,,inactive,21.9 µM (active) and 38.9 µM (active),inactive,,
N#CS,inactive,inactive,inactive,,,,inactive,,inactive,,inactive
CCCC[N+]1(C)CCCCC1,inactive,inactive,inactive,,,,inactive and 48.8 µM (active),,inactive,,inactive and 30.8 µM (active)
CCCC[N+]1(C)CCCC1,inactive,inactive,inactive,,,,inactive,inactive,inactive,,inactive and 43.9 µM (active)

SMILES,Potency [1],Potency [2],Potency [3],Potency [4],"activity change, positive = activation ([5]; at 42.5 µM (top of the series))","activity change, positive = activation ([5]; at 92.4 µM (top of the series))",Potency [6],Potency [7],Potency [8],outcome [9],Potency [10]
CCCC[n+]1ccc(C)cc1,inactive and 38.7 µM (active),inactive,inactive and 89.3 µM (active),,,,inactive,,inactive,,
CCC[N+]1(C)CCCC1,inactive,inactive,inactive,,,,inactive,,inactive,,
CC(=O)[O][Hg][c]1ccccc1,154 nM (active) and 1.74 µM (active) and 2.68 µM (active),,3.16 µM (active) and 5.66 µM (active) and 24.7 µM (active),2.15 µM (active) and 3.44 µM (active) and 5.96 µM (active),-71% (inactive),-80.3% (inactive) and -73.5% (inactive),1.72 µM (active) and 1.95 µM (active) and 1.07 µM (active),,inactive,,1.93 µM (active) and 1.95 µM (active) and 1.07 µM (active)
CCCCCC[n+]1ccccc1,inactive,inactive,inactive,,,,inactive,,inactive,,
O=C(O)CC(O)(CC(=O)O)C(=O)O,inactive,inactive,inactive,,,,inactive,,inactive,,
CCCC[n+]1ccccc1C,inactive,inactive,inactive,,,,inactive,,inactive,,inactive
Nc1ccc(-c2ccc(N)cc2)cc1,inactive,,inactive,,,,inactive,inactive,inactive,,
CCC[N+]1(C)CCCCC1,inactive,inactive,inactive,,,,inactive,,inactive,,inactive and 24.6 µM (active)
Oc1cccc2cccnc12,1.1 µM (active) and inactive,1.43 µM (active) and 3.02 µM (active) and inactive,inactive,,,,inactive and 3.47 µM (active),20.7 µM (active) and 5.49 µM (active) and inactive,inactive,,inactive and 3.09 µM (active)
CNC,inactive,inactive,inactive,,,,inactive,,inactive,,
CC[n+]1ccccc1,inactive,inactive,inactive and 1.26 µM (active),,,,inactive,,inactive,,
CN(C)[C@@H]1C(=O)C(C(N)=O)=C(O)[C@@]2(O)C(=O)C3=C(O)c4c(O)cccc4[C@@](C)(O)[C@H]3[C@H](O)[C@@H]12,inactive,,inactive,,,,inactive,,inactive,,
Oc1ccccc1-c1ccccc1,inactive,inactive,inactive,,,,inactive,,inactive,,
CCCn1cc[n+](C)c1,inactive,inactive,inactive,,,,inactive,,inactive,,49.4 µM (active) and inactive
CCCCCCCCCCCCCCCCn1cc[n+](C)c1,inactive and 49.4 µM (active) and 31 µM (active),inactive,,,,,inactive and 49.4 µM (active) and 43.8 µM (active),,inactive,,
Cc1cc(-c2ccc(N)c(C)c2)ccc1N,inactive,,inactive,,,,inactive,,inactive,inactive,inactive
CCC(=O)C(CC(C)N(C)C)(c1ccccc1)c1ccccc1 (centres undefined),inactive,inactive,inactive,,,,inactive,,inactive,,
C1CCC(NC2CCCCC2)CC1,inactive,inactive,inactive,,,,inactive,,inactive,,
